HCMV antiviral: qHTS Assay for inhibitors of the human cytomegalovirus (HCMV). activity change, negative = inhibition, % at 57.5 µM. HFF cells, HCMV-luciferase reporter, 72 h; hits give low values. AID 1259415, 2018. 4.5% of 410,000 active; in the data active = activity change below about -60%; inconclusive = no clear call, values can overlap the other calls; inactive = above about -39%
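Cell-based, HFFs, 1000 cells/well, 16 h 37C; cpds in DMSO + HCMV-luc, MOI 1 PFU/cell; 72 h 37C; OneGlo luminescence after 5 min RT; norm. to buffer vs Salinomycin 10uM.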
MARV entry inh: qHTS for inhibitors of binding or entry into cells for Marburg Virus | Marburg virus pseudotyped entry inhibition, cell reporter | Potency, µM (doses to about 37.8 µM), inactives show at the top dose activity change, negative = inhibition, hits mostly inhibitors | 1.8% of 300,000 active; calls by dose curve; tested in HEK293 cells; also: potency is read from the fitted curve at half-maximal effect
VACV mCherry inh: qHTS for Stage-Specific Inhibitors of Vaccinia Orthopoxvirus: mCherry Reporter Primary qHTS | AID 720579, 2013 | Potency, µM (titrated, usually from 36.5 µM), for the others: at the top dose activity change, negative = inhibition, hits mostly inhibitors | Vaccinia virus mCherry reporter infection, fluorescence | 0.63% of 310,000 active; calls by dose curve; tested in A549 cells; also: potency is read from the fitted curve at half-maximal effect; nearly all actives have a fitted effect of over 35% in size
VACV Venus inh: qHTS for Stage-Specific Inhibitors of Vaccinia Orthopoxvirus: Venus Reporter Primary qHTS | Vaccinia virus Venus reporter expression, fluorescence | Potency, µM (series often up to 36.5 µM), inactives show top-dose activity change, negative = inhibition, hits mostly inhibitors | 0.46% of 330,000 active; calls by dose curve; tested in A549 cells; also: potency is read from the fitted curve at half-maximal effect; nearly all actives have a fitted effect of over 30% in size
Lassa entry inh: qHTS for Inhibitors of binding or entry into cells for Lassa Virus. 1.2% of 300,000 active. Lassa virus pseudotype entry inhibition, cell reporter. Potency, µM (series often up to 37.9 µM), for inactives: at the top dose activity change, negative = inhibition, hits mostly inhibitors; calls by dose curve; tested in HEK293 cells; also: potency is read from the fitted curve at half-maximal effect; nearly all actives have a fitted effect of over 50% in size
FMDV inh: High Throughput Screening for Foot and Mouth Disease Virus Antivirals; 1.2% of 410,000 active; FMDV antiviral cell-based qHTS; Potency, µM (titrated, usually from 57.9 µM), for the others: at the highest dose activity change, negative = inhibition, most hits filed as inhibitors; calls by dose curve; tested in HEK293T cells; also: read-out not given here; potency is read from the fitted curve at half-maximal effect; nearly all actives have a fitted effect of over 45% in size
Active calls of the source: *; i = inactive; ? = inconclusive; nt = not tested or not shown; [ ] = another dose, or the depositor's remark. An excerpt weighted towards active compounds, which were near 6.5% of everything screened. % is scaled to controls: 0 for no effect and ±100 for the full control effect.

SMILES | HCMV antiviral | MARV entry inh | VACV mCherry inh | VACV Venus inh | Lassa entry inh | FMDV inh
CC(C)Cn1c(N)c(C(=O)COC(=O)c2ccc(Br)cc2)c(=O)n(C)c1=O | -30 | nt | nt | nt | nt | 32µM*
O=C(Nc1cccc(C(F)(F)F)c1)c1cc(S(=O)(=O)N2CCCC2)c[nH]1 | -3 | nt | 1% | 9% | 2%[46.1 µM] | -4%
COc1ccc(Nc2c3c(nc4ccc(NC(=O)/C=C/c5cccc(OC)c5OC)cc24)CCCC3)cc1OC | -97* | ? | ? | ? | ? | ?
COc1ccc(NC(=O)COC(=O)Cc2c(F)cccc2Cl)cc1OC | -31 | 8%[46.1 µM] | i | -2% | 6% | -23%
COC(=O)C1=C(C)N(Cc2ccc(C(F)(F)F)cc2)C(=NCc2ccccc2)NC1c1ccccc1 (stereo unspecified) | -92* | nt | nt | nt | nt | nt
Cc1ccc2[nH]cc(C(c3ccccc3)c3ccc(Cl)s3)c2c1 (stereo unspecified) | ? | ? | -5% | -3% | 26%[46.1 µM] | ?
COC(=O)C(=C/C(C)=C/c1cccs1)C(=O)OC | -26 | ? | -17% | -14% | ? | 28µM*
C=C(C)CNC(=S)N/N=C/c1ccc(N2CCOCC2)cc1 | -78* | ? | -4% | -15% | ? | -17%
O=S(=O)(Nc1cccc(Cl)c1)c1ccc2[nH]c3c(c2c1)CCCCCC3 | -34 | nt | ? | -21% | ? | 50%
O=C(Nc1ccncc1)c1ccc2c(c1)OCCO2 | -13 | -25% | nt | -25% | -18% | -20%
CSc1nnc(CCNC(=O)c2ccccc2C(F)(F)F)n1-c1ccc(F)cc1 | nt | nt | -5% | 8% | nt | -15%
Cc1cc2ccccn2c1C(=O)c1ccc(S(=O)(=O)N(C)C)cc1 | -66* | -2%[46.1 µM] | -14% | -17% | -13%[46.1 µM] | ?
CCCCC(=O)OCC(=O)N1N=C(c2c[nH]c3ccccc23)C(O)C1c1ccc(OC)cc1 (stereo unspecified) | -61* | nt | nt | nt | nt | -37%
COc1ccc(/C(O)=C2\C(=O)C(=O)N(CCN3CCOCC3)[C@H]2c2cccnc2)cc1OC | nt | 2% | nt | nt | nt | nt
N=c1cc(C2(O)CCCCC2)n2c(nc3ccccc32)s1 | 19 | 5.8µM* | nt | nt | 10µM* | -23%
COc1ccc(CCN(C)CC(O)COc2c(C)ccc(C)c2C)cc1OC (stereo unspecified) | -4 | nt | nt | nt | nt | -27%
O=C(CSc1n[nH]c(-c2ccncc2)n1)Nc1ccc(F)cc1 | 3 | -6% | -5% | -2% | 9% | -8%
C[C@H](CCC(=O)OCc1cn(CC(=O)c2ccc(O)cc2)nn1)[C@H]1CC[C@H]2[C@@H]3CC[C@@H]4C[C@H](O)CC[C@]4(C)[C@@H]3C[C@H](O)[C@]12C | nt | nt | nt | nt | 6%[46.1 µM] | nt
COc1cc2c(NC3CCN(C)CC3)nc(N3CCCN(C)CC3)nc2cc1OCCCC(C)C | nt | nt | ? | 13µM* | nt | nt
C/C(=N\NC(=O)c1cc(Br)ccc1O)c1ccccn1 | 39 | 9%[46.1 µM] | ? | -6% | 2%[46.1 µM] | -29%
CC(=O)/C(C#N)=C1\NC(=O)C(Cc2ccccc2)S1 (stereo unspecified) | -99* | 2.5µM* | ? | 119% | ? | 60%
CCN(CC)S(=O)(=O)c1ccc2c(c1)N(CC(=O)NCCCN1CCN(c3ccccc3F)CC1)C(=O)CO2 | -12 | ? | -13% | -12% | 2%[46.1 µM] | -3%
CCN(CC)C(=O)c1cc(Cl)ccc1NC(=O)c1ccco1 | 1 | nt | -28% | -26% | nt | -9%
OC[C@@H]1CN(CCc2ccccc2)C[C@H](n2cnc3c(NCc4ccc(F)cc4)ncnc32)O1 | -66* | nt | -29% | -21% | nt | 0%
CC1CC(C)(C)Nc2ccc(OC(=O)c3ccco3)cc21 (stereo unspecified) | -107* | ? | nt | 8% | ? | ?
SMILES | HCMV antiviral | MARV entry inh | VACV mCherry inh | VACV Venus inh | Lassa entry inh | FMDV inh
CCN1/C(=C/C=C/c2oc3ccc(-c4ccccc4)cc3[n+]2CC)Oc2ccc(-c3ccccc3)cc21 | -97* | 2.5µM* | 169% | nt | 4.5µM* | 8.9µM*
CCCCNS(=O)(=O)c1ccc(NC(=O)C(Sc2ccccc2)c2ccccc2)cc1 (stereo unspecified) | -69* | ? | ? | 10µM* | 9.2µM* | 0%
CN1C2=NCCN2C(=O)c2cc(Cl)ccc21 | 53 | -2%[46.1 µM] | -7% | -11% | 7% | 6%
CCOC(=O)[C@]12CCCC=C1N(CCC1=CCCCC1)C(=O)[C@H](CC(=O)N1CCCC1)C2 | -27 | nt | -2% | -14% | nt | -22%
CC(NC(=O)/C(=C/c1ccc(OC(F)F)cc1)c1ccccc1)c1ccccc1 (stereo unspecified) | -79* | ? | ? | ? | -23% | ?
Cc1cc(S(=O)(=O)Nc2cccc([N+](=O)[O-])c2)c(C)s1 | -40 | nt | nt | nt | nt | 0%
CCOc1ccc(OCc2ccc(C(=O)N/N=C(\C)c3ccccn3)cc2)cc1 | -85* | 7.9µM* | 1.8µM* | ? | 11µM* | -18%
Cc1ccc2nc(-c3cccc(SC4CCCCC4)c3)c(NCc3ccccc3)n2c1 | -22 | nt | -34% | ? | nt | 25µM*
CC12CCC(C/C1=N/OC(=O)c1cccc([N+](=O)[O-])c1)C2(C)C (stereo unspecified) | -65* | nt | nt | nt | nt | -20%
CN(c1ccccc1)S(=O)(=O)c1cccc(NC(=O)CCNC(=O)c2ccc([N+](=O)[O-])cc2)c1 | 19 | 4% | -10% | -16% | ? | 40µM*
COc1cc2c(oc(=O)c3cc(C)cc(OC)c32)c2c(C3OC(C)C(O)C(C)(O)C3O)ccc(O)c12 (stereo unspecified) | -69* | ? | ? | ? | ? | 0%
COc1ccccc1NC(=O)c1cc(-c2ccc(OC)c(OC)c2)nc2ccccc12 | 34 | 4%[46.1 µM] | i | 7% | 2%[46.1 µM] | -17%
N=c1n(CC(=O)c2ccc(Br)cc2)c2ccccc2n1Cc1ccccc1 | -61* | nt | ? | 11µM* | nt | -12%
C[C@H](CO)N1C[C@H](C)[C@H](CN(C)Cc2ccc(-c3ccccc3)cc2)Oc2ccc(NS(=O)(=O)c3ccccc3)cc2CC1=O | nt | nt | ? | 10µM* | nt | ?
COc1cc2[nH]c(=O)n(CCCC(=O)NCc3ccc(Cl)cc3)c(=O)c2cc1OC | -1 | -3%[46.1 µM] | -17% | 2% | -2%[46.1 µM] | 5%
Cc1csc2nc(COC(=O)c3cccc(NC(=O)COc4ccccc4Cl)c3)cc(=O)n12 | -61* | nt | i | -20% | -28%[46.1 µM] | -24%
CCOC(=O)C1=C[C@@H](CC)N(S(=O)(=O)c2ccccc2)[C@H]1c1ccccc1 | -10 | nt | 0% | -13% | nt | -19%
COC(=O)C(Cc1ccc(O)cc1)NS(=O)(=O)Cc1ccccc1 (stereo unspecified) | 12 | nt | nt | nt | nt | nt
O=C(CSc1ncn[nH]1)NCCc1ccc(Cl)cc1Cl | -24 | ? | -21% | -11% | 7%[46.1 µM] | 0%
Cc1cc(Nc2cccc(Cl)c2)nc2ccc(NC(=O)Cc3cccc(C(F)(F)F)c3)cc12 | -99* | nt | -15% | -19% | -8%[46.1 µM] | -14%
